# Data reported in the supplement of paper PMC10849652.
# About 7,900 targets were measured; listed, in parts, are those with a hit and a random draw of the rest. About 0.6% of all pairs of compound and target were hits. Values without a mark were called inactive.
# Key:
# Experiment in all cases: log2 fold change, soluble protein after heating vs DMSO (PISA); higher = thermal stabilisation; K562 cells, 10 uM, 30 min; active = over 0.2 and 3.5 SD of the protein, either way, in both replicates (recomputed)
# erlotinib = compound: C#Cc1cccc(Nc2ncnc3cc(OCCOC)c(OCCOC)cc23)c1 [erlotinib]
# Summary of the method: (§1)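 K562 cells at 2×10^6 cells/mL were treated for 30 min with 10 μM compound, and aliquots were heated for 3 min over 48°C-58°C before pooling. Extraction used PBS with 0.5% NP-40 at 4°C, and soluble protein was the supernatant after 21,000xg for 90 min, measured by TMTpro 16plex LC-MS/MS with channel sums equalised. Thermal stability values, relative to control samples and from duplicates, are log2 fold changes.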
# [1] = compound: C/C(=N\NC(=O)C1=CC(=CC=C1)S(=O)(=O)N2CCOCC2)/C3=C(C=CC(=C3)Cl)O
# Summary of the method: as §1
# [2] = compound: C1=CC(=C(C=C1Cl)C2=NC3=NC=CN=C3C(=N2)NC4=CC=NC=C4)F
# Summary of the method: as §1
# [3] = compound: C1=CC(=CC=C1C2=NC3=C(N2)C=C(C=C3)C(=O)N)OC4=CC=C(C=C4)Cl
# Summary of the method: as §1
# [4] = compound: C1=CC2=C(C=CC(=C2)/C=C\3/C(=O)NC(=NCC4=CC=CS4)S3)N=C1
# Summary of the method: as §1
# [5] = compound: C1=CC2=NC=CN=C2C=C1/C=C/3\C(=O)NC(=O)S3
# Summary of the method: as §1
# [6] = compound: C1=CC=C(C=C1)C2=NC(=C(N2)C3=CC=NC=C3)C4=CC(=C(C=C4)Cl)O
# Summary of the method: as §1
# [7] = compound: C1=CC=C2C(=C1)C3=NNC4=CC=CC(=C43)C2=O
# Summary of the method: as §1
# [8] = compound: C1CCN(C1)C(=O)NC2=CC=CC(=C2)NC3=NC=C(C(=N3)NCCC4=CN=CN4)Br
# Summary of the method: as §1
# [9] = compound: C1CN(CCC1(CC2=CC=C(C=C2)Cl)N)C3=NC=NC4=C3C=CN4
# Summary of the method: as §1
# IRAK-1-4 Inhibitor I = compound: C1COCCN1CCN2C3=CC=CC=C3N=C2NC(=O)C4=CC(=CC=C4)[N+](=O)[O-] [IRAK-1-4 Inhibitor I]
# Summary of the method: as §1
# ibrutinib = compound: C=CC(=O)N1CCC[C@@H](n2nc(-c3ccc(Oc4ccccc4)cc3)c3c(N)ncnc32)C1 [ibrutinib]
# Summary of the method: as §1
# [10] = compound: CC(=O)c1cnc2ccc(-c3cc(Cl)c(O)c(Cl)c3)nc2c1N[C@H]1CC[C@H](CN(C)C)CC1
# Summary of the method: as §1
# ralimetinib = compound: CC(C)(C)Cn1c(N)nc2ccc(-c3[nH]c(C(C)(C)C)nc3-c3ccc(F)cc3)nc21 [ralimetinib]
# Summary of the method: as §1
# [11] = compound: CC(C)(O)CC(=O)NCCn1ccc2ncnc(Nc3ccc(Oc4cccc(C(F)(F)F)c4)c(Cl)c3)c21
# Summary of the method: as §1
# [12] = compound: CC(C)C1=C2N=C(C=C(N2N=C1)NCC3=CC=CC=C3)NCCCCCCN
# Summary of the method: as §1
# [13] = compound: CC(C)C[C@@H](C=O)NC(=O)[C@H](CC(C)C)NC(=O)[C@H](CC(C)C)NC(=O)OCc1ccccc1
# Summary of the method: as §1
# pinometostat = compound: CC(C)N(C[C@H]1O[C@@H](n2cnc3c(N)ncnc32)[C@H](O)[C@@H]1O)[C@H]1C[C@@H](CCc2nc3cc(C(C)(C)C)ccc3[nH]2)C1 [pinometostat]
# Summary of the method: as §1
# [14] = compound: CC1=C(C(CC(=O)N1)C2=CC=C(C=C2)C(F)(F)F)C(=O)NC3=C(C=C4C(=C3)C=NN4)F
# Summary of the method: as §1
# [15] = compound: CC1=C(C2=C(C=C1)C(=O)C3=CC=CC=C3N2CCCN)C
# Summary of the method: as §1
# UniProt Q8IVT5, sequence (Q8IVT5 whole entry, looked up): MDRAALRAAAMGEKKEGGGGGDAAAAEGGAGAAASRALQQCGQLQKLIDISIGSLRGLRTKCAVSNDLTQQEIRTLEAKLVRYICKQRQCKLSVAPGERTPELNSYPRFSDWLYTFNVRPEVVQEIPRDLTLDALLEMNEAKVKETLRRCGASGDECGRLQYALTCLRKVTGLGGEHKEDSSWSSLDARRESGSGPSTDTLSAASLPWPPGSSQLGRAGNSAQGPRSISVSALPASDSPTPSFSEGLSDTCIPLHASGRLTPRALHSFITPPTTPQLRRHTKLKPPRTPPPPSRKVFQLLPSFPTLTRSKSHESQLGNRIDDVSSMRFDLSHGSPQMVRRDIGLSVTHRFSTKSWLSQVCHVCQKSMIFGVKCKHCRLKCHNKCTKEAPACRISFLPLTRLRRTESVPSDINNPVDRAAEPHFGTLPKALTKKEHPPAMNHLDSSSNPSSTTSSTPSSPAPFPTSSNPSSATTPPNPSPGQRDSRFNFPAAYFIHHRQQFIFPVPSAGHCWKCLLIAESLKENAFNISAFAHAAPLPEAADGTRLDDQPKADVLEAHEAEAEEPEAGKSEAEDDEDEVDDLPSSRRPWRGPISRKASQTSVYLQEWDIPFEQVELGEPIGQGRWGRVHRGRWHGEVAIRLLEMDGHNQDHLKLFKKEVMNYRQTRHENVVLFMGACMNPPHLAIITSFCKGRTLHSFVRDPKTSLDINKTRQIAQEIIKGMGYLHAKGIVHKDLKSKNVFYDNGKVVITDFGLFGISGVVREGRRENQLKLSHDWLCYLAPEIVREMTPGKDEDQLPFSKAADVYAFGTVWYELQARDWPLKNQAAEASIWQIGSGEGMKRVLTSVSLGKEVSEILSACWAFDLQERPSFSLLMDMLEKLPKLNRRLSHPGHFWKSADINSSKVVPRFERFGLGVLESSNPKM
# UniProt Q8IYU8, sequence (Q8IYU8 whole entry, looked up): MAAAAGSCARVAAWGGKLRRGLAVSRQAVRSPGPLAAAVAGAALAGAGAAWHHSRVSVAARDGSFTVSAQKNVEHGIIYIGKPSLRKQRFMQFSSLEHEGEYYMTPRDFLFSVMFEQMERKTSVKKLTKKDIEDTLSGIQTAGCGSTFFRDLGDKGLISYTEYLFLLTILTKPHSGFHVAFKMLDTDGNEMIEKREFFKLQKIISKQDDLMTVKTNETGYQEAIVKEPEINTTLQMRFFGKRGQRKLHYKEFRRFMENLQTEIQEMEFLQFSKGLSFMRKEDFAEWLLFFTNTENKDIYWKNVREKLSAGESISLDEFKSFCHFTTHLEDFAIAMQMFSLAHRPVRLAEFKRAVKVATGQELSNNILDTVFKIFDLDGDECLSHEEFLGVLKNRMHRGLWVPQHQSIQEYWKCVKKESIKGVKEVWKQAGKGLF
# UniProt Q16891, sequence (Q16891 whole entry, looked up): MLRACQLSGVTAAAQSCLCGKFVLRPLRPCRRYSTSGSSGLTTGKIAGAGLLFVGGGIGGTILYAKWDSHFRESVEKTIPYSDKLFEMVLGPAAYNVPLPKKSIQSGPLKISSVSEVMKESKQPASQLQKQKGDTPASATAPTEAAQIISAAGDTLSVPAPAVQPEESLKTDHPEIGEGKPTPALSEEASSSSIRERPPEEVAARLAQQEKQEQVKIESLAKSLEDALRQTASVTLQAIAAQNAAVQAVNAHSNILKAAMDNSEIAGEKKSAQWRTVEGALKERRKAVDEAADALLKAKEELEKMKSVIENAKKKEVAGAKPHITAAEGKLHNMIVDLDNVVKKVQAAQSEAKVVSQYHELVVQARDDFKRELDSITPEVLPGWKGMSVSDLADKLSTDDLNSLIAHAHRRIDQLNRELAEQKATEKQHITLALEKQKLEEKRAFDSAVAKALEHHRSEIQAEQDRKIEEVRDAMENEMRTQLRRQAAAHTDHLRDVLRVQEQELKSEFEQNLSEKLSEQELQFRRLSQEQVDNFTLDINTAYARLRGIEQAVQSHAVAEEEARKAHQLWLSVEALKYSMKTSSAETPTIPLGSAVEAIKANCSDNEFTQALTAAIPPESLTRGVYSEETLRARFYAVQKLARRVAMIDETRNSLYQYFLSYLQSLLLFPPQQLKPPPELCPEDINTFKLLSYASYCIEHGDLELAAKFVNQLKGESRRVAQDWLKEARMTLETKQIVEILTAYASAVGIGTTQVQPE
# UniProt P46734, sequence (P46734 whole entry, looked up): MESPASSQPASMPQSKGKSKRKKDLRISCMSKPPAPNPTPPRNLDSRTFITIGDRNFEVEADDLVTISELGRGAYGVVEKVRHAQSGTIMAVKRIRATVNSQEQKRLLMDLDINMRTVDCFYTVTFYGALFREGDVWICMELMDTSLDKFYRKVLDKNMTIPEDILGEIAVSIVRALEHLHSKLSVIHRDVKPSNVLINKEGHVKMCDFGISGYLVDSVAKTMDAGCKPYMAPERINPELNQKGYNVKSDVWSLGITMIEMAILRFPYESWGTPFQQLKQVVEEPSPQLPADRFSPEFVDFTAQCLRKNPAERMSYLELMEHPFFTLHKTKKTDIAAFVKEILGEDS
# UniProt Q32MZ4, sequence (Q32MZ4 whole entry, looked up): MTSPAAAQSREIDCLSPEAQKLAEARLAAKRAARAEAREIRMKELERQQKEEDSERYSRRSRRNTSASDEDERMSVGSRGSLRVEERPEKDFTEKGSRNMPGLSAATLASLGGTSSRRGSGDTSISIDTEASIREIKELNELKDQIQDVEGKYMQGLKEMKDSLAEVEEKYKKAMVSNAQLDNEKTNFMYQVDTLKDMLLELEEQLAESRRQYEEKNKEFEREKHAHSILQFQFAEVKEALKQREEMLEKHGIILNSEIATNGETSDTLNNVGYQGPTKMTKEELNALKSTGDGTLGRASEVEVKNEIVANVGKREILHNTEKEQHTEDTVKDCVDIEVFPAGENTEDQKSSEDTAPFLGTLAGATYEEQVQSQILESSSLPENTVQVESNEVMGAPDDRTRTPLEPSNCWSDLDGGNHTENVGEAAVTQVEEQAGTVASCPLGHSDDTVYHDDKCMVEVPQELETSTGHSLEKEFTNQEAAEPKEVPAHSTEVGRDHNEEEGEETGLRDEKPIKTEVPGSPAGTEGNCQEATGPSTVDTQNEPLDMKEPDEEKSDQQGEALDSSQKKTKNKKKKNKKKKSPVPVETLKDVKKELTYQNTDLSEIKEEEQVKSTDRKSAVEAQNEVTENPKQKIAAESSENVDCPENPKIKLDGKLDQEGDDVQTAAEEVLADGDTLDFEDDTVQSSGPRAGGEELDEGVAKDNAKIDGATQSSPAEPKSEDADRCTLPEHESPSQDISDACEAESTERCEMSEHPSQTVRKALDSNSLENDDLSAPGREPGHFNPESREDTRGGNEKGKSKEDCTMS
# UniProt Q13257, sequence (Q13257 whole entry, looked up): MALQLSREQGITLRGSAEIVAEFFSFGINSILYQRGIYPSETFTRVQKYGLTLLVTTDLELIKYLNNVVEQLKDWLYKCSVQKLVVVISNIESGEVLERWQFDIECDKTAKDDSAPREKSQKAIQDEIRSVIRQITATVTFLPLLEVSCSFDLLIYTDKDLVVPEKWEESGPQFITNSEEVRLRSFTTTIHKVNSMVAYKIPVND
# UniProt Q07666, sequence (Q07666 whole entry, looked up): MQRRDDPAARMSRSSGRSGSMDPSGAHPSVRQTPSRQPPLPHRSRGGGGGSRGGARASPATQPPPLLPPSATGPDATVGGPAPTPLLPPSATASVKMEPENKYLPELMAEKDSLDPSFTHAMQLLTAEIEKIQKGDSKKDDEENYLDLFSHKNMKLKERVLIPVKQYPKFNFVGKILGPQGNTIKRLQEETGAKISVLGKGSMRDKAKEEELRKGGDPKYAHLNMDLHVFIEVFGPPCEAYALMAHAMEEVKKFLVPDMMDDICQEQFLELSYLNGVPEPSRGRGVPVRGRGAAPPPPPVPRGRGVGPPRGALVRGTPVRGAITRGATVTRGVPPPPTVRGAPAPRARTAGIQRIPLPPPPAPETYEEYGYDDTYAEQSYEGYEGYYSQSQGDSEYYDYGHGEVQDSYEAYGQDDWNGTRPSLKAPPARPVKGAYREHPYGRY
# UniProt Q9NQG6, sequence (Q9NQG6 whole entry, looked up): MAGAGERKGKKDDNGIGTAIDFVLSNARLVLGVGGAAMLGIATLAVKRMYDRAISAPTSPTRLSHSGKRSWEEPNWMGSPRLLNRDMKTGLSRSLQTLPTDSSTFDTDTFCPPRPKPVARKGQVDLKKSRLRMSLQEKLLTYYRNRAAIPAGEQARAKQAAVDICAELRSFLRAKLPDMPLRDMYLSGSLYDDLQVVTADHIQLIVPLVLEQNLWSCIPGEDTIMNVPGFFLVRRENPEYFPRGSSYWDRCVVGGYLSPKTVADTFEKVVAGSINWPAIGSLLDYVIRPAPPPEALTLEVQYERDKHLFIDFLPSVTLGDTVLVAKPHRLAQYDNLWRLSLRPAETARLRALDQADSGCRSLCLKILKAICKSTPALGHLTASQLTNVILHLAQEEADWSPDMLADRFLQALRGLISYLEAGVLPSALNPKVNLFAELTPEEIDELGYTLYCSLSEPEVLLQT
# UniProt O43766, sequence (O43766 whole entry, looked up): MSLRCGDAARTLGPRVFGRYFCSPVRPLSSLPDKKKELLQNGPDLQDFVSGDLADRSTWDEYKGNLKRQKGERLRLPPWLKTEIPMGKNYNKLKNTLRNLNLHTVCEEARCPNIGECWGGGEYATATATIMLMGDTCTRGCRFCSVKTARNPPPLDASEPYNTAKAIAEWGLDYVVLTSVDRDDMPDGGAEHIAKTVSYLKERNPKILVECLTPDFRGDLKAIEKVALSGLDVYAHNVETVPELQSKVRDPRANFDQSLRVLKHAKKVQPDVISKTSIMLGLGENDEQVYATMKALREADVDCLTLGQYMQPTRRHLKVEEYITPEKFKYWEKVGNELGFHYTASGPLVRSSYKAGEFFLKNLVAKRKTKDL
Target,log2 fold change (erlotinib),log2 fold change [1],log2 fold change [2],log2 fold change [3],log2 fold change [4],log2 fold change [5],log2 fold change [6],log2 fold change [7],log2 fold change [8],log2 fold change [9],log2 fold change (IRAK-1-4 Inhibitor I),log2 fold change (ibrutinib),log2 fold change [10],log2 fold change (ralimetinib),log2 fold change [11],log2 fold change [12],log2 fold change [13],log2 fold change (pinometostat),log2 fold change [14],log2 fold change [15]
KPNB1 (UniProt Q14974),-0.001,0.075,-0.03,-0.036,-0.028,0.029,-0.049,-0.016,-0.034,-0.136,-0.079,-0.041,0.033,0.042,-0.036,-0.355 (active),0.035,0.113,0.012,-0.038
MIEF1 (UniProt Q9NQG6),0.009,0.03,0.104,0.021,0.072,0.001,0.025,-0.027,-0.028,-0.021,0.056,-0.003,-0.016,-0.07,-0.183,-0.247,-0.034,-0.038,-0.085,0.112
MAD2L1 (UniProt Q13257),-0.01,0.056,0.029,-0.052,0.033,0.056,-0.009,0.007,0.01,-0.032,0,-0.095,0.008,-0.004,-0.057,-0.112,-0.018,0.031,-0.004,-0.033
KSR1 (UniProt Q8IVT5),0.082,0.004,0.044,-0.044,0.162,0.058,0.185,-0.106,-0.088,0.058,-0.07,-0.084,-0.807 (active),0.065,-0.231,-0.085,0.085,0.035,0.011,0.044
LPCAT3 (UniProt Q6P1A2),-0.062,0.028,0.032,0.07,0.152,0.071,0.211,0.014,0.059,0.002,0.014,-0.034,0.099,0.009,0.148,-0.65 (active),-0.004,0.083,-0.004,0.03
IWS1 (UniProt Q96ST2),0.029,0.029,0.091,0,-0.033,0.022,-0.013,-0.077,-0.067,-0.033,-0.026,-0.027,0.492 (active),-0.04,-0.09,0.166,-0.04,0.014,-0.044,-0.301 (active)
IMMT isoform 2 (UniProt Q16891),-0.057,0.043,0.051,-0.022,-0.07,-0.021,-0.026,0.021,0.007,0.047,0.053,-0.011,0.022,0.054,0.051,0.015,-0.028,0.058,0.035,-0.106
MICU2 (UniProt Q8IYU8),-0.013,-0.013,-0.06,-0.002,-0.038,-0.015,0.103,0.018,0.045,-0.042,-0.039,-0.001,-0.026,-0.05,-0.12,-0.292,0.128,0.211,0.072,0.136
MAP2K3 isoform 3 (UniProt P46734),-0.011,0.05,0.002,0.009,0.036,0.017,0.046,-0.057,0.016,-0.006,0.012,0.032,-0.457 (active),0.02,0.059,-0.035,-0.022,-0.012,0.064,-0.032
"LRBA, A0A494BZW2",0.111,0.022,0.283,0.124,-0.055,0.061,-0.105,-0.013,0.097,0.189,0.02,0.018,-0.009,0.01,0,-0.436,0.041,0.076,0.006,-0.237
KHDRBS1 (UniProt Q07666),-0.023,0.042,-0.076,0.029,-0.088,0.046,0.027,0.014,-0.029,-0.084,-0.069,0.038,-0.002,0.016,0.073,-0.039,0.017,-0.052,-0.012,0.621 (active)
LRRFIP1 (UniProt Q32MZ4),0.072,-0.045,-0.027,0.018,-0.01,0.052,-0.024,-0.042,0.056,0.041,0.014,0.019,0.027,-0.003,0.063,0.084,0.011,0,0,-0.043
MAP4 (UniProt E7EVA0),0,-0.093,-0.219,0.063,-0.087,0.058,-0.086,-0.003,0.034,-0.053,-0.058,-0.036,-0.022,0.088,0.013,-0.025,0.049,0.104,-0.046,0.027
INPP5B (UniProt P32019),-0.027,0.056,0.071,-0.052,0.055,-0.018,0.026,-0.04,-0.064,-0.039,-0.1,-0.048,-0.013,0.062,-0.053,-0.308 (active),0.122,0.101,0.042,-0.077
LIAS (UniProt O43766),0.068,-0.24 (active),0.011,0.019,0.014,0.007,-0.273,0.009,0.028,0,0.029,0.005,0.101,-0.212,-0.003,-0.023,0.131,-0.011,0.003,-0.01
ILRUN (UniProt Q9H6K1),-0.009,0.069,-0.033,0.027,0.075,0.043,-0.06,-0.063,0.028,0.041,0.031,0.044,-0.011,-0.004,-0.035,-0.148,0.027,-0.06,0.031,-0.055
